In general, AC50 refers to the concentration at which the activity in the assay is half-maximal.

Each structure is given as a SMILES string. Active and inactive are the calls of the source. The calls were made as follows: active = hit-call score of the fitted dose curve at least 0.9, where 1 is the maximum; inactive = score below 0.9.

The results in this text go back to PubChem BioAssay (EPA / NIEHS).

Tumor necrosis factor (Homo sapiens), sequence (P01375 whole entry, looked up): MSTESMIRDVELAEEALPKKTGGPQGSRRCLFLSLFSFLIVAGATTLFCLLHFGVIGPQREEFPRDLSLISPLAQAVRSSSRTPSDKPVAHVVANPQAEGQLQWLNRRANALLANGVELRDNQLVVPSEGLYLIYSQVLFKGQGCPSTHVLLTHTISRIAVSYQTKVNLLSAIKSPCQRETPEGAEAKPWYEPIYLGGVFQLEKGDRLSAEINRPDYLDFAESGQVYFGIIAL

Read-out in the test: Tumor necrosis factor (Homo sapiens) (UniProt P01375)
The experiment in a line: BSK_LPS_TNFa: BioMAP Diversity Plus: LPS Assay for Tumour Necrosis Factor alpha (TNFa) Biomarker Activity (AID 2283085). The following applies: primary human HUVEC with PBMC; actives raise or lower the signal. On the procedure: BSK_LPS is a cell-based, multiplexed-readout assay that uses umbilical vein endothelium and peripheral blood mononuclear cells, a human vascular primary cell co-culture, with measurements taken at 24 hours after chemical dosing in a 96-well plate.BSK_LPS_TNFa is an assay component measured in the BSK_LPS assay. It measures TNF-a antibody related to regulation of gene expression using ELISA technology.Data from the assay component BSK_LPS_TNFa was analyzed into 1 assay endpoint. This assay endpoint, BSK_LPS_TNFa, was analyzed with bidirectional fitting relative to DMSO as the negative control and baseline of activity. Using a type of binding reporter, gain or loss-of-signal activity can be used to understand changes in the signaling as they relate to the gene TNF. Furthermore, this assay endpoint can be referred to as a primary readout, because this assay has produced multiple assay endpoints where this one serves a signaling function. To generalize the intended target to other relatable targets, this assay endpoint is annotated to the cytokine intended target family, where the subfamily is inflammatory factor.
The levels of cell surface (or secreted, indicated by the prefix "s") biomarker endpoints were measured by ELISA. Overt cytotoxicity to cells in confluent adherent cultures (all systems other than the BT system) was assessed by measuring total protein levels using sulforhodamine B (SRB) staining in parallel cultures at the time of biomarker measurements, indicated as SRB endpoints. For proliferation assays for adherent cell types, individual cell types are cultured at sub-confluence and relative cell numbers quantified by SRB staining at time points optimized for each system (48 h: 3C and CASM3C systems; 72 h: BT and HDF3CGF systems; 96 h: SAg system). SRB was performed by staining cells with 0.1% SRB after fixation with 10% TCA and reading wells at 560 nm.Viability and proliferation of PBMC (T cells) was quantified by Alamar Blue reduction for the SAg and BT systems. For PBMC viability (referred to as PBMC Cytotoxicity within the assay endpoint names), cells were plated (75,000/well in a 96-well plate) and then chemical samples added for 1 h before addition of activators, SEB and TSST-1 (20 ng/mL final concentration each). Cells were incubated for 90 h. Then, Alamar Blue (20 uL/well) (Invitrogen, Cat DAL1100) was added for 6 h, and the plates were read with a fluorescence microplate reader at 546/580 nm (excitation/emission). For PBMC proliferation, cells were plated and activated as above but incubated for only 16 h prior to addition of Alamar Blue. Plates were read after 6 h.
As for `CC1(C)NC(=O)NC1=O`, the result was inactive. With `CC(=O)OCCOCCOCCOC(C)=O`, the outcome was inactive.

For `Cc1nc(C)nc(N2C[C@@H](C)N(c3ccnc([C@@H](C)O)n3)[C@@H](C)C2)n1`, the result was inactive. With `Cc1nc(-c2ccc3c(c2)CCN(CCC2CCC(NC(=O)/C=C/c4ccc(F)cc4)CC2)CC3)no1` (stereo not given), the result was inactive. Turning to `C[C@]12C=CC(=O)C=C1CC[C@@H]1[C@@H]2C(=O)C[C@@]2(C)[C@H]1CC[C@]2(O)C(=O)CO`, the result was inactive. Regarding `Cc1cc(=O)[nH]c(=S)[nH]1`, the result was inactive. With `Cc1ccc(N(C)C)cc1`, the outcome was inactive. On to `O=C(O)Cc1ccccc1Nc1c(Cl)cccc1Cl`, for which the AC50 was 20 µM (active). For `CC(C)(C)c1cc(O)c(C(C)(C)C)cc1O`, the AC50 is 1.43 µM (active). For the molecule `NC(=O)Cn1c(=O)cc(CCN2CCN(c3nccc4sccc34)CC2)c2ccc(F)cc21`, the result was inactive. `Nc1ccc(S(=O)(=O)c2ccc(N)cc2)cc1`: the outcome was inactive. For the molecule `CCOC(=O)C(C)(C)Oc1ccc(Cl)cc1`, the result was inactive. Take `C1CCC(SSC2CCCCC2)CC1`: the AC50 is 32.5 µM (active). Consider `CCCCCCOCCO`, for which the outcome was inactive.

Consider `CNC(=O)[C@H]1O[C@@H](n2cnc3c(NCc4cc(Cl)ccc4OCc4cc(C)no4)ncnc32)[C@H](O)[C@@H]1N`, for which the result was inactive. Take `NCCO`: the result was inactive. As to `Cc1cccc(C)c1O`, the result was inactive. For `CCCCCCCCCCO`, the result was inactive. For `NS(=O)(=O)c1cc2c(cc1Cl)NCNS2(=O)=O`, the result was inactive. `CCCCCCCCCCCCCCCC`: the result was inactive.

Take `CCc1c(C(=O)NN2CCCCC2)nn(-c2ccc(Cl)cc2Cl)c1-c1ccc(Br)cc1`: the outcome was inactive. Take `O=C(OCCCCCOC(=O)c1ccccc1)c1ccccc1`: the AC50 was 12.7 µM (active). For the molecule `CCCCc1ccc2c(n1)[C@@H](c1ccc(OC)cc1C[C@H](C)C(=O)O)[C@H](C(=O)O)[C@H]2c1ccc2c(c1)OCO2`, the outcome was inactive. As for `CC(=O)C(C)=CC1C(C)=CCCC1(C)C` (stereo not given), the outcome was inactive. `CCCCOC(=O)CCCCCCCCC(=O)OCCCC`: the result was inactive. As for `CCCCCCCCCCC`, the outcome was inactive. Turning to `CN[C@H]1CC[C@@H](c2ccc(Cl)c(Cl)c2)c2ccc(S(N)(=O)=O)cc21`, the concentration at half-maximal activity (AC50) is 23.3 µM (active).

With `COC(=O)c1ccc(O)cc1`, the result was inactive. As for `COc1cc(C=O)ccc1O`, the outcome was inactive. Regarding `Cc1ccc(Cl)cc1`, the outcome was inactive. As to `O=C(O)CCCCC(=O)O`, the result was inactive.

In the case of `C[Si]1(C)O[Si](C)(C)O[Si](C)(C)O[Si](C)(C)O1`, the outcome was inactive. Still for that read-out and setting: in the case of `CC(=O)OC/C=C(\C)CCC=C(C)C` it was “inactive”.

Take `COc1cc(-c2nc(NC(=O)c3cc4cc(C)cc(C)c4n3CC(=O)O)sc2CCC2CCCCC2)c(OC)cc1Cl`: the AC50 was 10 µM (active).

For the molecule `COc1cc(S(=O)(=O)O)c(C)cc1N=Nc1c(O)ccc2cc(S(=O)(=O)O)ccc12`, the outcome was inactive. Consider `COc1ccc(S(=O)(=O)N2C(=O)[C@@](c3ccccc3OC)(N3C[C@H](O)C[C@H]3C(=O)N(C)C)c3cc(Cl)ccc32)c(OC)c1`, for which the AC50 is 16.6 µM (active).

With `O=C(N[C@@H](Cc1ccccc1)[C@@H](O)C(=O)N1C[C@@H](O)[C@@H](O)C1)c1cc2cc(Cl)ccc2[nH]1`, the result was inactive. Regarding `Cc1cc(NC(=O)C(=O)O)cc(C)c1Oc1ccc(O)c2c1CCC2`, the AC50 is 0.844 µM (active). As to `NCC1(Cc2noc(=O)[nH]2)CCCCC1`, the result was inactive.

As to `CCCCCCCC=O`, the outcome was inactive.
